“And” between values parts separate entries of the source, which are not always exact repeats. Equal values may be shown once. Inconclusive results are not listed. Entries that show only a call come without a potency. Some structures have more than one record in an assay (separate samples or runs), and their calls can disagree. The source made the active and inactive calls. The call rests on the fitted dose curve; in most records, active means well fitted curve in the direction sought with a large enough effect in the repeat runs; inconclusive means weak or mixed curves; inactive means no such curve, though single readings can be large; an effect the other way counts as inactive or inconclusive.
What was measured:
[1] = Human pregnane X receptor (PXR) small molecule agonists, qHTS cell viability counter screen (AID 1346977); settings: PXR-Luc HepG2 viability, CellTiter-Fluor, 24 h; series mostly up to 92.4 µM; further: nearly all actives have a fitted effect of over 50% in size
Summary of the method: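 PXR-Luc HepG2 cells in medium with 5% charcoal-stripped FBS were pre-incubated 5hr, then exposed to compounds for 24hr at 37C. Viability was read in the same wells by CellTiter-Fluor fluorescence, reagent added after 23hr with a 1hr incubation.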

[2] = Caspase-3/7 induction in HepG2 cells by small molecules, qHTS assay (AID 1346978); settings: HepG2 caspase-3/7 activation, Caspase-Glo luminescence, 17 h; series mostly up to 92.4 µM; further: nearly all actives have a fitted effect of over 15% in size
Summary of the method: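 Wild-type HepG2 cells (2,000/well) were settled 5 h at 37 C, 5% CO2, then exposed to compounds in DMSO for 17 h. Caspase-3/7 activity was read by luminescence 30 min after adding Caspase-Glo 3/7 reagent at room temperature.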

[3] = Caspase-3/7 induction in CHO-K1 cells by small molecules, qHTS cell viability counter screen (AID 1346979); settings: CellTiter-Fluor fluorescence, 17 h; series mostly up to 92.4 µM; further: nearly all actives have a fitted effect of over 35% in size; further: potency means the concentration at half of the fitted maximal effect
Summary of the method: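 Wild-type CHO-K1 cells were seeded at 1,500 per well, rested 5hr at 37 C, then exposed to compounds in DMSO. After 16hr, CellTiter-Fluor reagent was added and fluorescence read 1hr later as the viability measure.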

[4] = Caspase-3/7 induction in CHO-K1 cells by small molecules, qHTS assay (AID 1346980); settings: CHO-K1 caspase-3/7 induction, Caspase-Glo luminescence, 17 h; series mostly up to 92.4 µM; further: nearly all actives have a fitted effect of over 15% in size
Summary of the method: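 Wild-type cells were seeded at 1,500 per well and settled 5 hr at 37 C, 5% CO2, then exposed to DMSO-dissolved compounds for 17 hr. Caspase-Glo 3/7 reagent was added, and luminescence was read after 30min at room temperature.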

[5] = Caspase-3/7 induction in HepG2 cells by small molecules, qHTS cell viability counter screen (AID 1346981); settings: CellTiter-Fluor fluorescence, 17 h; series mostly up to 92.4 µM; further: nearly all actives have a fitted effect of over 30% in size
Summary of the method: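 Counter screen for cytotoxicity: HepG2 exposed 16 hr to compounds, then CellTiter-Fluor viability signal (fluorescence, 1 hr reagent incubation).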

[6] = biological target: Nuclear receptor subfamily 1 group I member 2 (Homo sapiens) (UniProt O75469); test: Human pregnane X receptor (PXR) small molecule agonists, qHTS assay (AID 1346982); settings: PXR-Luc HepG2, CYP3A4 luciferase reporter, 24 h; series mostly up to 92.4 µM; further: nearly all actives have a fitted effect of over 35% in size; further: potency means the concentration at half of the fitted maximal effect
Summary of the method: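 Luminescence (ONE-Glo, 30 min RT) after 24 hr compound exposure of PXR-Luc HepG2 cells; cells rested 5 hr post-plating in 5% charcoal-stripped FBS medium.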

[7] = biological target: Nuclear receptor subfamily 1 group I member 2 (Rattus norvegicus) (UniProt Q9R1A7); test: Rat pregnane X receptor (rPXR) activation by small molecules, qHTS assay (AID 1346983); settings: rPXR luciferase reporter cells, One-Glo luminescence, 24 h; max activation: stronger effect = higher value; further: nearly all actives have a fitted effect of over 20% in size
Summary of the method: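 Cell-based rPXR luciferase reporter assay, 2,000 cells per well, rested 5hr at 37 C before compound addition in DMSO, then 24 hr at 37 C. One-Glo reagent was added and luminescence read after 30 min at room temperature.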

[8] = biological target: Nuclear receptor subfamily 1 group I member 2 (Homo sapiens) (UniProt O75469); test: CYP3A4 induction through human pregnane X receptor (PXR) by small molecules, qHTS assay (AID 1346984); settings: DPX-2 HepG2 PXR, CYP3A4-luciferin luminescence, 24 h; series mostly up to 46.1 µM; further: nearly all actives have a fitted effect of over 40% in size
Summary of the method: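 DPX-2 reporter cells; 24h cpd, 37C; Luciferin-IPA 3uM final x3h; One-Glo 30 min RT; lumi read.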

[9] = biological target: Nuclear receptor subfamily 1 group I member 2 (Homo sapiens) (UniProt O75469); test: Human pregnane X receptor (PXR) activation by small molecules, qHTS assay (AID 1346985); settings: DPX-2 HepG2 CYP3A4-luciferase, 24 h; series mostly up to 38.3 µM; further: nearly all actives have a fitted effect of over 40% in size
Summary of the method: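 DPX-2 cells (HepG2 co-transfected with a PXR response element and a CYP3A4-promoter luciferase construct) were seeded at 2,000 per well, rested 5 hr at 37C, then exposed to DMSO-dissolved compounds for 24 hr. Activation was read as luciferase luminescence.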

Nuclear receptor subfamily 1 group I member 2 (Homo sapiens), sequence (O75469 whole entry, looked up): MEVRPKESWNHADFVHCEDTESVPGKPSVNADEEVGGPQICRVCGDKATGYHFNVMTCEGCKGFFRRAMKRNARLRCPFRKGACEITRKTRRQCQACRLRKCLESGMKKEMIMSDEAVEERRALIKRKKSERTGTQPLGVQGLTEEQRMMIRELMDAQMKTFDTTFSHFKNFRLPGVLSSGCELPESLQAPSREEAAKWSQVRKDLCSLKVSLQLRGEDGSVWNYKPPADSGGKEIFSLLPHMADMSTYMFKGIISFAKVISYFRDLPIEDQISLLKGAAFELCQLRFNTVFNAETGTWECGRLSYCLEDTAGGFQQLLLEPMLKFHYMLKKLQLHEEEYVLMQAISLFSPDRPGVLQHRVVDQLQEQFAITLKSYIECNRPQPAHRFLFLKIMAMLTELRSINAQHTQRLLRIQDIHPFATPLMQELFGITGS
Nuclear receptor subfamily 1 group I member 2 (Rattus norvegicus), sequence (Q9R1A7 whole entry, looked up): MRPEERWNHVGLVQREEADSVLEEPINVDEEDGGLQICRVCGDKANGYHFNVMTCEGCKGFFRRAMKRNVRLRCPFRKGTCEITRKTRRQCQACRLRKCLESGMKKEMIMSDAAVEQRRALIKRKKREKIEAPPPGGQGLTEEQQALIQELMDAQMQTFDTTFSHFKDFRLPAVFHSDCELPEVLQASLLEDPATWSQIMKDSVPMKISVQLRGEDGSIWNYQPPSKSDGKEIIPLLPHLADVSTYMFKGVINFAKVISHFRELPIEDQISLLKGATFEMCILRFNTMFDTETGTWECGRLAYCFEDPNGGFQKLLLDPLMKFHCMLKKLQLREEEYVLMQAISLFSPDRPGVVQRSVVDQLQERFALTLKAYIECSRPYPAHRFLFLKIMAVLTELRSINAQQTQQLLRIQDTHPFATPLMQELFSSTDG

Row | SMILES | Potency [1] | Potency [2] | Potency [3] | Potency [4] | Potency [5] | Potency [6] | max activation [7] | outcome [8] | outcome [9]
1 | Cn1c([N+](=O)[O-])cnc1COC(N)=O | inactive | inactive | inactive | inactive | inactive | inactive | – | – | –
2 | CC(C)(N=C=O)c1cccc(C(C)(C)N=C=O)c1 | inactive | inactive | inactive | inactive | inactive | 10.8 µM (active) and 61.1 µM (active) | – | – | –
3 | NCCNCCNCCNCCN | inactive | inactive | inactive | inactive | inactive | – | -4.35% (inactive) | inactive | inactive
4 | CC1Cc2ccccc2N1NC(=O)c1ccc(Cl)c(S(N)(=O)=O)c1 (stereo not given) | inactive | inactive | inactive | inactive | inactive | – | -2.07% (inactive) | inactive | inactive
5 | C=C(C)C(=O)OCCC[Si](OC)(OC)OC | inactive | inactive | inactive | inactive | inactive | 60.4 µM (active) and inactive | – | – | –
6 | O=Nc1ccc(O)cc1 | inactive | inactive | 47.4 µM (active) and inactive | inactive | inactive | inactive | – | – | –

From PubChem BioAssay (Tox21)
